Measured values published in PubChem BioAssay.
Inconclusive results are not listed. Calls of active or inactive are those of the source.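 The calls were made as follows, unless noted: active = RAM network inhibition above 8.4% in each of two replicates, 3 SD over the compound average; inconclusive = above 8.4% inhibition in only one replicate; inactive = 8.4% inhibition or less in each replicate.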

Legend:
[1] = Her2 expression decrease, cell viability multiplex – SKBR3 breast tumor cells, AlphaScreen, ATP viability, primary screen (AID 461;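 active = Her2 level under about 52% in both replicate screens, with viability over 70% of control, limit read from the data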;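 as to Her2 level: lower value means less Her2 protein in the cells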;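 as to viability: percent of carrier control wells set as 100% viability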); details: SKBR3 Her2 protein level, 18-24 h, measured here: SKBR3 viability, ATP luminescence, at 10 µM
[2] = target: Receptor tyrosine-protein kinase erbB-2 (Homo sapiens) (UniProt P04626); test: as above; details: 18-24 h, at 10 µM, stronger effect = lower value
Receptor tyrosine-protein kinase erbB-2 (Homo sapiens), sequence (P04626 whole entry, looked up): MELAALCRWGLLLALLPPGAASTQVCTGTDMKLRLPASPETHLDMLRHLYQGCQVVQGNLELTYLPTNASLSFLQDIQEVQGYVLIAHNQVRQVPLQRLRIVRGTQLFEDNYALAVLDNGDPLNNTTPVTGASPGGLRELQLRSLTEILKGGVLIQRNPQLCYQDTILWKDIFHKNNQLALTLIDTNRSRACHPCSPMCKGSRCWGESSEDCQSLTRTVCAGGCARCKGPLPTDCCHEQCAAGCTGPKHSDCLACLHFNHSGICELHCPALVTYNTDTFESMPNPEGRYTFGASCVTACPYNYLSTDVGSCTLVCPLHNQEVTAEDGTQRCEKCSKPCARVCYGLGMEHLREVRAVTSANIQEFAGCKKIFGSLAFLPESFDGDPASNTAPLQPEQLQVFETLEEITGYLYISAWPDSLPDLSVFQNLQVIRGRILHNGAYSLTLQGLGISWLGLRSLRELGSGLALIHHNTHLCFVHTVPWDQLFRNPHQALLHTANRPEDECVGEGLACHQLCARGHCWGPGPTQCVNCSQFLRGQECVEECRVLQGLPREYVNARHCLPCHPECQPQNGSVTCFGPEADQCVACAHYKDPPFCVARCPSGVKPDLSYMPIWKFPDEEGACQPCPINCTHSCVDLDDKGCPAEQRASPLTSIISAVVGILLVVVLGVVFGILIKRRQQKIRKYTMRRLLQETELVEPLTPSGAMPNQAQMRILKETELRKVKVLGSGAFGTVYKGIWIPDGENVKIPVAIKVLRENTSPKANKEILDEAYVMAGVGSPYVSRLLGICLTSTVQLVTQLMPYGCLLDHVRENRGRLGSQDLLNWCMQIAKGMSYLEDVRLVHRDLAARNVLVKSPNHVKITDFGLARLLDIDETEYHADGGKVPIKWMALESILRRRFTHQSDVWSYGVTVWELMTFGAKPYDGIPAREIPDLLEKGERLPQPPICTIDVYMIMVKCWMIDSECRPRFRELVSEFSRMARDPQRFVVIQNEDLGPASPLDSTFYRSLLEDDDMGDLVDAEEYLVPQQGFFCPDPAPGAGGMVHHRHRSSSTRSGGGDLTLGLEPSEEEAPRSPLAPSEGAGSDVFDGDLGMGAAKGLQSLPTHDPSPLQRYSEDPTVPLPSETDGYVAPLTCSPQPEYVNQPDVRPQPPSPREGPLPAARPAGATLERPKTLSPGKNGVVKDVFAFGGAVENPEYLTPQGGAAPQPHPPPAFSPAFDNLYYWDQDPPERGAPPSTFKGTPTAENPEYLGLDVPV

[3] = reduced viability of SK-BR-3 breast cancer cells – cell-based, 24 h, human, pilot screen (AID 572;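 active = viability at or below 10% of carrier control in both of two separate runs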;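 also: compound exposure lasted between 18 and 24 h rather than exactly 24 h; 100% = carrier-treated control wells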); details: SK-BR-3 viability, CellTiter-Glo luminescence, at 10 µM, stronger effect = lower value
[4] = HUVEC growth inhibition – cell-based, human, primary screen (AID 575;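 active = viability at or below 30% in both replicate assays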;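 also: 100% = median of untreated cell wells with 0.1% DMSO on each plate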); details: HUVEC proliferation, CellTiter-Glo luminescence, 72 h; at 10 µM; stronger effect = lower value
[5] = H69AR cell proliferation blockers – human, duplicate replicates, primary screen (AID 580;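 active = viability at or under a set limit in both replicates, limit being median viability minus 3 SD, cut at about 48% in these data, passing the limit was not always enough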;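 also: 100% = mean luminescence of untreated wells and 0% = no signal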); details: H69AR lung tumor cells viability, ATP luminescence, 72 h; at 10 µM; stronger effect = lower value
[6] = MRP1 drug-resistance reversers in H69AR cells – cell-based, doxorubicin co-treatment, pilot screen (AID 601;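 active = viability loss from added drug above about 55%, and viability with drug at most 40%, in both replicates, limit read from the data, passing the limit was not always enough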); details: CellTiter-Glo, 72 h, at 10 µM; for differential viability (reversal): stronger effect = higher value
[7] = yeast transport mutant growth inhibition pilot in 384-well plates, post-Golgi transport modulator project (AID 636; in the data active = inhibition above about 31%); details: absorbance 615 nm, about 18 h, stronger effect = higher value
[8] = growth suppression of yeast trafficking mutant, preliminary HTS, modulators of trafficking downstream of Golgi apparatus project, 1536-format plate, OD 615 nm (AID 637; in the data active = inhibition above about 30%); details: yeast transport mutant growth, absorbance 615 nm, 18 h; stronger effect = higher value
[9] = S. cerevisiae growth inhibition in permissive medium (OD615), pilot counter-assay for S. cerevisiae lifespan shortening project, permissive growth control (AID 705;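 active = growth inhibition above 25% in both replicates, a cutoff set 3 SD above the mean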); details: OD615, 24 h, at 10 µM, stronger effect = higher value
[10] = S. cerevisiae growth inhibition in restrictive medium, OD615, pilot screen, restrictive growth control, yeast lifespan reduction project (AID 706;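 active = growth inhibition above a set limit, 3 SD over mean compound inhibition, in both replicates, cut at about 43% in these data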;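 also: modified DeaD lifespan yeast strain shifted to restrictive glucose medium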); details: OD615, 48 h, at 10 µM, stronger effect = higher value
[11] = doxorubicin toxicity protection in MRP-1 cells – H69AR cells, CellTiter-Glo, duplicate, MRP-1 activator project, pilot screen (AID 807;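 active = viability increase at or above a cutoff of the median across tested compounds plus 3 SD, cut at about 8.5% in these data, passing the limit was not always enough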;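 also: compound pretreatment 18-22 h then 72 h combined with doxorubicin; 0% = doxorubicin alone and 100% = vehicle without doxorubicin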); details: H69AR viability with doxorubicin, CellTiter-Glo luminescence; at 10 µM; stronger effect = higher value
[12] = viability of HCT116 without oncogenic beta-catenin – human colon tumor cells, pilot screen (AID 823;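 active = cell viability at or below a set limit in both duplicate runs, the limit being the all-compound median minus 4 SD, cut at about 23% in these data, passing the limit was not always enough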;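 also: 0% = wells killed by 20 µM Hyamine and 100% = untreated DMSO cell wells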); details: HCT116 beta-catenin knockout viability, CellTiter-Glo, 60 h; at 10 µM; stronger effect = lower value
[13] = viability of PTEN-null HCT116 cells – cell-based, HCT116 clonal line, CellTiter-Glo, pilot screen (AID 824;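 active = viability at or below 27.92% in each of two runs, the all-compound median minus 4 SD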;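 also: 0% = 20 µM Hyamine control and 100% = vehicle cell control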); details: HCT116 PTEN-deleted viability, 60 h, at 10 µM, stronger effect = lower value
[14] = RAM pathway blockade in budding yeast – dse1pr::URA3 reporter, 5-FOA selection, pilot screen (AID 869;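 active = inhibition over a set limit, the all-compound mean plus 3 SD, in both replicate runs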;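 also: 0% = DMSO wells with no growth and 100% = 10 µM 1-NA-PP1 with full growth; RAM network block rescues cells from 5-FOA so hits raise OD615 growth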); details: S. cerevisiae dse1pr::URA3 5-FOA growth, OD615, 2 d; at 10 µM; stronger effect = higher value; strain carries analog-sensitive mutant Cbk1 kinase
[15] = RAM signaling pathway blockade in yeast – S. cerevisiae, Pdr1DBD-CYC8 efflux-inhibited sensitized strain, primary screen (AID 1298);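 also: 0% = DMSO untreated cells without growth and 100% = 10 µM 1-NA-PP1 full growth; higher means more yeast growth rescued from 5-FOA killing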; details: S. cerevisiae cbk1-as DSE1-URA3 strain, 5-FOA growth OD615, 2 d; at 50 µM; stronger effect = higher value
[16] = H69AR cells + 2 uM doxorubicin, measured here: viability with 2 uM doxorubicin, stronger effect = lower value
[17] = H69AR cells, compound alone cytotoxicity

CCSc1nnc(N2C(=O)CC(c3ccsc3)C3=C2CC(C)(C)CC3=O)s1 (stereo not drawn)
104%: viability [6, 16]
89%: viability [1] | viability [6, 17]
inactive: Her2 level [2] 108% | viability [3] 89% | viability [4] 81.3% | viability [5] 89% | differential viability (reversal) ([6]; H69AR cells + 2 uM doxorubicin) -15% | inhibition [7] -6.67% | inhibition [8] 9.5% | growth inhibition [9] 2.55% | growth inhibition [10] 0.01% | viability increase [11] -1.55% | viability [12] 103% | viability [13] 94.9% | inhibition [14] 0.195% | RAM network inhibition [15] 3.19%

CCN(CC)Cc1c(C(=O)OC)nnn1-c1nonc1N
inactive: Her2 level [2] 95.5% | viability [3] 87% | viability [4] 99.6% | viability [5] 106% | differential viability (reversal) ([6]; H69AR cells + 2 uM doxorubicin) 13.6% | inhibition [7] -7.4% | inhibition [8] -3.33% | growth inhibition [9] -0.575% | growth inhibition [10] -3.39% | viability increase [11] -2.07% | viability [12] 94.2% | viability [13] 102% | inhibition [14] 0.645% | RAM network inhibition [15] 0.53%
87%: viability [1]
106%: viability [6, 17]
92.1%: viability [6, 16]

CCCOC(=O)C1C2C=CC3(CN(c4cccc(Cl)c4)C(=O)C13)O2 (stereo not drawn)
93.8%: viability [6, 16]
102%: viability [1]
inactive: Her2 level [2] 85% | viability [3] 102% | viability [4] 90.4% | viability [5] 83% | differential viability (reversal) ([6]; H69AR cells + 2 uM doxorubicin) -10.8% | inhibition [7] -2.93% | inhibition [8] -0.16% | growth inhibition [9] -4.19% | growth inhibition [10] -9.97% | viability increase [11] -2.05% | viability [12] 101% | viability [13] 97.4% | inhibition [14] -0.245% | RAM network inhibition [15] 3.71%
83%: viability [6, 17]

O=C(CSc1nnc(Cn2c(=O)sc3ccccc32)n1-c1ccccc1)NCC1CCCO1 (stereo not drawn)
87.2%: viability [6, 16]
inactive: Her2 level [2] 108% | viability [3] 80.5% | viability [4] 82.3% | viability [5] 99.8% | differential viability (reversal) ([6]; H69AR cells + 2 uM doxorubicin) 12.6% | inhibition [7] -1.92% | inhibition [8] 0.83% | growth inhibition [9] -4.79% | growth inhibition [10] 10.2% | viability increase [11] -2.08% | viability [12] 99.1% | viability [13] 98.6% | inhibition [14] 1.41% | RAM network inhibition [15] 0.47%
99.8%: viability [6, 17]
80.5%: viability [1]

O=C(NCCOC(=O)C1COc2ccccc2O1)C1COc2ccccc2O1 (stereo not drawn)
92.6%: viability [6, 16]
inactive: Her2 level [2] 95% | viability [3] 92.5% | viability [4] 88.5% | viability [5] 103% | differential viability (reversal) ([6]; H69AR cells + 2 uM doxorubicin) 10.3% | inhibition [7] -6.76% | inhibition [8] -2.79% | growth inhibition [9] -7.82% | growth inhibition [10] -1.52% | viability increase [11] 0.34% | viability [12] 102% | viability [13] 100% | inhibition [14] 0.095% | RAM network inhibition [15] 0.89%
103%: viability [6, 17]
92.5%: viability [1]

COc1cccc(C2CC(c3ccc(C)cc3)n3nc(N)nc3N2)c1 (stereo not drawn)
105%: viability [6, 16]
98.2%: viability [6, 17]
inactive: Her2 level [2] 112% | viability [3] 104% | viability [4] 95.3% | viability [5] 98.2% | differential viability (reversal) ([6]; H69AR cells + 2 uM doxorubicin) -7.23% | inhibition [7] -4.1% | inhibition [8] 3.5% | growth inhibition [9] 0.34% | growth inhibition [10] 9.55% | viability increase [11] -1.45% | viability [12] 103% | viability [13] 98.6% | inhibition [14] -0.18% | RAM network inhibition [15] 7.85%
104%: viability [1]

COCCCN(C)C1CCN(C(=O)Nc2ccc(F)cc2)CC1
inactive: Her2 level [2] 124% | viability [3] 106% | viability [4] 109% | viability [5] 89% | differential viability (reversal) ([6]; H69AR cells + 2 uM doxorubicin) -5.42% | inhibition [7] -3.47% | inhibition [8] -1.5% | growth inhibition [9] -6.78% | growth inhibition [10] 3.39% | viability increase [11] 0.68% | viability [12] 103% | viability [13] 105% | inhibition [14] 0.185% | RAM network inhibition [15] 8.93%
94.4%: viability [6, 16]
106%: viability [1]
89%: viability [6, 17]

Cc1nnc(NC(=O)CSc2nc3c(c(=O)n2C)SC(C)C3)s1 (stereo not drawn)
80%: viability [6, 16]
inactive: Her2 level [2] 80% | viability [3] 89% | viability [4] 79.4% | viability [5] 84.8% | differential viability (reversal) ([6]; H69AR cells + 2 uM doxorubicin) 4.81% | inhibition [7] -6.27% | inhibition [8] 4.17% | growth inhibition [9] -11.1% | growth inhibition [10] -18.2% | viability increase [11] 0.31% | viability [12] 104% | viability [13] 99.6% | inhibition [14] 2.09% | RAM network inhibition [15] 9.95%
89%: viability [1]
84.8%: viability [6, 17]

CCN(CC)C1CCCCC1NS(=O)(=O)c1ccc(Cl)cc1 (stereo not drawn)
inactive: Her2 level [2] 116% | viability [3] 104% | viability [4] 90.8% | viability [5] 101% | differential viability (reversal) ([6]; H69AR cells + 2 uM doxorubicin) 13.1% | inhibition [7] -3.6% | inhibition [8] 3.28% | growth inhibition [9] -12% | growth inhibition [10] -3.99% | viability increase [11] -1.53% | viability [12] 86.5% | viability [13] 92.6% | inhibition [14] 1.03% | RAM network inhibition [15] 5.81%
87.8%: viability [6, 16]
104%: viability [1]
101%: viability [6, 17]
